# Results from PubChem BioAssay AID449762 (Southern Research Specialized Biocontainment Screening …, 2010).
# Out of some 330,000 compounds screened, about 1,900 (0.58%) were called active. Inconclusive results (about 4%) are left out. Cut-off read from the data, not from the text of the source: inconclusive = inhibition above about 70% without an active follow-up result; inactive = below that. Only a sample is shown. Results with a measured potency or affinity are listed apart.
# Test: M. tuberculosis growth inhibition, HTS (AID 449762);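 note: bacterial growth assessed after seven days of incubation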
# Conditions: M. tuberculosis H37Rv growth inhibition, 7H9 media; at 25 µM; active compounds read high
row,SMILES,inhibition
1,C[C@H](CO)N1C[C@H](C)[C@@H](CN(C)Cc2ccc(-c3ccccc3)cc2)Oc2c(NS(=O)(=O)c3ccc(F)cc3)cccc2C1=O,-1.65% (inactive)
2,C[C@]12CC[C@@H](O)CC1=CC(=O)C1C2CC[C@]2(C)C(=O)CCC12 (stereo partly specified),3.17% (inactive)
3,C[C@]12CC[C@H](O)CC1=CC(=O)C1C2CC[C@]2(C)C(=O)CCC12 (stereo partly specified),-1.13% (inactive)
4,NCCCn1cnc2ccccc21,9.6% (inactive)
5,Cc1nonc1OC(C)CNc1ccc([N+](=O)[O-])cc1 (stereo unspecified),8.67% (inactive)
6,CN1CCN(c2nc(-c3ccco3)cc(C(F)(F)F)n2)CC1,7.69% (inactive)
7,O=[N+]([O-])c1cnn(-c2nc(-c3ccco3)cc(C(F)(F)F)n2)c1,-2.2% (inactive)
8,CCn1ncc(/C=N/O)c1C,-7.24% (inactive)
9,CCOC(=O)C1(CCOc2ccccc2)CCN(Cc2cccc(O)c2)CC1,3.57% (inactive)
10,CCOC(=O)C1(CCOc2ccccc2)CCN(Cc2cccc(OC)c2)CC1,8.09% (inactive)
11,Cc1ccc(OCC(=O)N(C)CC(=O)Nc2ccc(F)c(F)c2F)cc1,4.12% (inactive)
12,Cc1ccc(S(=O)(=O)N2CCN(C3CC4CCC3C4)CC2)cc1 (stereo unspecified),-2.36% (inactive)
13,O=C(CCNS(=O)(=O)c1ccccc1)N1CCN(C(c2ccccc2)c2ccccc2)CC1,4.06% (inactive)
14,CCOc1ccc(-c2cc(CCCC(=O)NCCc3ccccc3)no2)cc1,-2.4% (inactive)
15,CCOc1ccc(-c2cc(CCCC(=O)NCCCOC)no2)cc1,-1.18% (inactive)
16,CCn1c2c(c3cc(OCC(C)C)ccc31)CCCC2=O,-1.76% (inactive)
17,COc1ccc(NC(=O)CS(=O)(=O)c2cn(CC(=O)N3CCOCC3)c3ccccc23)cc1OC,-16% (inactive)
18,O=S1(=O)N=C(SCCO)c2ccccc21,8.5% (inactive)
19,Cc1ccc(SC2=C(Sc3ccc(C)cc3)C(=O)c3ccccc3C2=O)cc1,-5.39% (inactive)
20,COc1cc(C(=O)OCC(=O)Nc2ccccc2C(=O)NC2CC2)c([N+](=O)[O-])cc1OC,-0.465% (inactive)
21,COc1cccc(C2C(C#N)=C(N)OC(C(C)(C)C)=C2C#N)c1 (stereo unspecified),-2.5% (inactive)
22,COC(=O)c1c(NC(=S)Nc2ccc(C(=O)N3CCOCC3)cc2)sc2c1CCC2,-7.13% (inactive)
23,CN(C)CCNC(=O)c1ccc2c(=O)n(Cc3ccc(Cl)cc3)c(=S)[nH]c2c1,2.11% (inactive)

row,SMILES,inhibition
1,O=C(NCCN1CCCC1)c1ccc(Cn2c(=S)[nH]c3ccc(Br)cc3c2=O)cc1,64.3% (inactive)
2,C/C(=N/NC(=O)c1cc(C)[nH]n1)c1ccncc1,0.52% (inactive)
3,CC1CCN(C(=O)C2CCCCN2S(=O)(=O)c2cccc([N+](=O)[O-])c2)CC1 (stereo unspecified),0.51% (inactive)
4,COC(=O)c1[nH]c2ccccc2c1NC(=O)C(C)N1CCN(C(=O)c2ccco2)CC1 (stereo unspecified),-9.02% (inactive)
5,CCOC(=O)c1sc(NC(=O)c2cc(-c3ccc(C)cc3)nc3ccccc23)c(C#N)c1C,1.87% (inactive)
6,COc1cccc(NS(=O)(=O)c2c(C)n(C)c(=O)n(C)c2=O)c1,-4.03% (inactive)
7,Cc1ccc(C)c(N2CCN(S(=O)(=O)c3ccc(-c4cc(C)no4)s3)CC2)c1,6.24% (inactive)
8,Cc1nn(-c2ccc([N+](=O)[O-])cc2)c2c1C(c1ccc(OC(F)F)cc1)N1C(=N2)C(=O)Nc2ccccc21 (stereo unspecified),65.4% (inactive)
9,Cc1nn(-c2ccc([N+](=O)[O-])cc2)c2c1C(c1cccc(Br)c1)N1C(=N2)C(=O)Nc2ccccc21 (stereo unspecified),15.9% (inactive)
10,Cc1cc(C(=O)NCC(=O)OCC(=O)Nc2ccc(OC(F)F)cc2)ccc1[N+](=O)[O-],-2.28% (inactive)
11,CC(C)NC(=O)[C@@H]1CSC2c3ccccc3C(=O)N21 (stereo partly specified),-1.97% (inactive)
12,O=C(C[C@@H]1C/C=C\CCCC(=O)OC[C@@H]2CCCN2C1=O)N[C@H](CO)Cc1ccccc1,7.5% (inactive)
13,Cc1cc(SCC(=O)NCCN2C(=O)CSC2=O)nc2c(C)cccc12,4.1% (inactive)
14,Cc1cccc2c1-c1sc(C(=O)Nc3cccc([N+](=O)[O-])c3C)cc1CO2,-9.42% (inactive)
15,Cc1cccc(NC(=O)c2cc3c(s2)-c2c(C)cccc2OC3)n1,0.14% (inactive)
16,Cc1cccc(OCCCC(=O)Nc2nccs2)c1C,8.02% (inactive)
17,O=C(c1sccc1-c1ccccc1)N1CCN(S(=O)(=O)c2ccccc2)CC1,-22.5% (inactive)
18,COCCNc1nc(SCC(=O)N2CCN(c3ccccc3OC)CC2)nc2ccccc12,-10.5% (inactive)
19,[O-][n+]1c2ccccc2c2n1CCN=C2c1ccc(Cl)cc1,0.84% (inactive)
20,COc1ccc2c3n([n+]([O-])c2c1)CCN=C3c1ccc(C)cc1,17% (inactive)
21,O=C(O)c1ccc(Cn2ccc3ccccc32)o1,2% (inactive)
22,CC(=O)C1=C(C)NC(SCC(N)=O)=C(C#N)C1c1ccco1 (stereo unspecified),-6.56% (inactive)
23,CC(=O)C1=C(C)NC(SCC(=O)c2ccc(Cl)cc2)=C(C#N)C1c1ccco1 (stereo unspecified),2.1% (inactive)

row,SMILES,inhibition
1,CCOc1ccccc1NC(=O)CSC1=C(C#N)C(c2ccco2)C(C(=O)Nc2nc3ccccc3s2)=C(C)N1 (stereo unspecified),49.6% (inactive)
2,CC1=C(C(=O)Nc2ccccc2)C(c2ccco2)C(C#N)=C(SCC(=O)Nc2cccc(C)c2C)N1 (stereo unspecified),-1.31% (inactive)
3,CCOc1ccccc1CN1CCN(CC2CC2)CC1CCO (stereo unspecified),-1.16% (inactive)
4,COCCCNC(=O)CC(NCCCOC)C(=O)O (stereo unspecified),0.77% (inactive)
5,COC(=O)c1ccc(NS(=O)(=O)N(C)C)cc1,-1.07% (inactive)
6,Nc1c(N(CCC2=CCCCC2)C(=O)c2ccco2)c(=O)[nH]c(=O)n1Cc1ccccc1,9.03% (inactive)
7,Cc1ccc(C(=O)N(CCC2=CCCCC2)c2c(N)n(Cc3ccccc3)c(=O)[nH]c2=O)o1,6.47% (inactive)
8,CS(=O)(=O)c1ccc(Cl)c(NC(=O)COC(=O)CCN=C2NS(=O)(=O)c3ccccc32)c1,-3.06% (inactive)
9,O=C(CCl)NN1C(=O)NC(c2ccccc2)(c2ccccc2)C1=O,2.88% (inactive)
10,Cc1ccc(S(=O)(=O)NCC(=O)OCc2cc(=O)oc3cc(C)ccc23)cc1,-1.73% (inactive)
11,O=C(NC(=S)Nc1ccc2[nH]c(=O)[nH]c2c1)c1ccccc1F,-4.55% (inactive)
12,Clc1ccc2c(c1)C(OC1CN3CCC1CC3)c1ccccc1CS2 (stereo unspecified),9.17% (inactive)
13,Brc1ccc2c(c1)C(C1=NCCN1)c1ccccc1CS2 (stereo unspecified),0.75% (inactive)
14,NC(=S)N/N=C/c1c(O)ccc2ccccc12,-0.33% (inactive)
15,CN(C)/N=C/c1c(O)ccc2ccccc12,27.8% (inactive)
16,CCCN(CCC)C(=O)c1ccc2nc(-c3ccc(OC)c(OC)c3)c(-c3ccc(OC)c(OC)c3)nc2c1,-2.59% (inactive)
17,CC1CCCN(C(=O)Cc2cccc3ccccc23)C1 (stereo unspecified),7.05% (inactive)
18,CCN(c1ccccc1)S(=O)(=O)c1cccc(C(=O)Nc2ccc(C)cn2)c1,-11.7% (inactive)
19,COc1cccc(-c2cccc(NC(=O)C3CCN(C4CCOCC4)CC3)c2)c1,6.63% (inactive)
20,Cc1ccc(/C=N/N2C(=O)C3C(C2=O)C2C=CC3C23CC3)o1 (stereo unspecified),-4.61% (inactive)
21,O=C1C2C(C(=O)N1/N=C/c1ccc(N3CCCCC3)o1)C1C=CC2C12CC2 (stereo unspecified),6.38% (inactive)
22,CC(C)(C)n1nnnc1C(c1ccc(Cl)cc1)N1CCCc2ccccc21 (stereo unspecified),-4.81% (inactive)
23,N#C/C(=N\Nc1ccccc1)C(N)=S,2.54% (inactive)

row,SMILES,inhibition
1,N#C/C(=N\Nc1ccc(Cl)cc1)C(N)=S,59.5% (inactive)
2,Cn1c(NN=O)nc2ccccc21,0.37% (inactive)
3,Cc1ccc(C)c(N=Nc2nc3ccccc3n2C)c1,-4.4% (inactive)
4,CCCCCc1ccc(-c2cn(CN3C(=O)c4ccccc4C3=O)nn2)cc1,-0.74% (inactive)
5,COC(=O)c1cc(COC(=O)c2ccc3ccccc3n2)oc1C,5.66% (inactive)
6,O=C(Cc1ccc([N+](=O)[O-])cc1)Nc1ccc(Cl)cc1,-3.64% (inactive)
7,CCc1cccc(NC(=O)Cc2ccc([N+](=O)[O-])cc2)c1,-1.32% (inactive)
8,Fc1ccc(CSc2ccc3nnc(-c4cccnc4)n3n2)cc1,-5.63% (inactive)
9,Cn1c(-c2ccc(=O)[nH]c2)nc2ccccc21,-2.91% (inactive)
10,COC(=O)CC(NC(=O)c1ccco1)c1cccc2ccccc12 (stereo unspecified),-11% (inactive)
11,CC(=O)O[C@H]1CC[C@H]2[C@@H]3CCc4cc(O)ccc4[C@H]3CC[C@]12C,3.79% (inactive)
12,C[C@]12CC[C@@H]3c4ccc(O)cc4CC[C@H]3[C@@H]1CC[C@@H]2OC(=O)CCC(=O)O,5.59% (inactive)
13,COc1ccc(/C=N/NC(=O)c2nonc2C)cc1,5.08% (inactive)
14,COc1ccc(CCNC(=O)CSc2nn(-c3ccccc3)c(=S)s2)cc1,-1.49% (inactive)
15,O=C(NC1CCCCC1)C(c1ccc2ncccc2c1)N(Cc1ccc2c(c1)OCO2)C(=O)c1cccs1 (stereo unspecified),7% (inactive)
16,COc1ccc(C(=O)N(Cc2ccco2)C(C(=O)NC2CCCC2)c2ccc(O)cc2)cc1OC (stereo unspecified),-4.43% (inactive)
17,COc1cc(C(=O)Nc2ccc3nc4n(c(=O)c3c2)CCCC4)ccc1Br,0.83% (inactive)
18,O=[N+]([O-])c1ccc(N2CCN(Cc3ccccc3)CC2)s1,62.1% (inactive)
19,O=[N+]([O-])c1ccc(CN2CCCCCC2)s1,-2.04% (inactive)
20,CC(=O)N(CC1CCCO1)c1nnc(-c2cnccn2)s1 (stereo unspecified),-7.32% (inactive)
21,CCOC(=O)C[N+](C)(C)CCOC1CC2CCC1(C)C2(C)C (stereo unspecified),0.01% (inactive)
22,CCCOC(=O)C[N+](C)(C)CCOC1CC2CCC1(C)C2(C)C (stereo unspecified),-2.27% (inactive)
